An excerpt weighted towards active compounds, which were near 6% of everything screened.
Tau fibril FP: qHTS for Inhibitors of Tau Fibril Formation, Fluorescence Polarization; K18 P301L tau heparin fibrillization, Alexa594 FP, 6 h; Potency, µM (titrated, usually from 57.7 µM), for inactives: at the highest dose activity, negative = inhibition, hits mostly inhibitors; 280,000 compounds, 0.39% hits; AID 1468, 2008; further: nearly all actives have a fitted effect of over 55% in size
Target sequence (P10636 561-689 P618L limits assumed): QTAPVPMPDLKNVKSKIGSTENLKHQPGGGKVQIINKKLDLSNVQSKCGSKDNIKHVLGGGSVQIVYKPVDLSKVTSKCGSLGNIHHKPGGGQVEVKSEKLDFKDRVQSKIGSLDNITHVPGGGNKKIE
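Heparin (20 uM) drove fibril formation of recombinant tau K18 P301L, 15 uM unlabeled with 0.24 uM Alexa 594 label, for 6 hr at 37 C in 100 mM sodium acetate pH 7. Fluorescence polarization (555/632 nm) read 1 hr after 30 uM ThT.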
Tau fluor counter: Counterscreen qHTS for Inhibitors of Tau Fibril Formation, Fluorescence Polarization | tau K18 P301L Alexa594 fluorescence, heparin fibrillization | Potency, µM (titrated, usually from 57.7 µM), for inactives: top-dose activity change, negative = decrease | 280,000 compounds, 0.93% hits | AID 1463, 2008; further: nearly all actives have a fitted effect of over 55% in size
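Human K18 P301L tau (15 uM unlabeled plus 0.24 uM Alexa 594-labeled, final) in 100 mM sodium acetate pH 7 was mixed with compound and 20 uM heparin and incubated 6 hr at 37 C.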
VDR inh: Inhibitors of the vitamin D receptor (VDR): qHTS; Vitamin D3 receptor (Homo sapiens), P11473; VDR-SRC2-3 peptide fluorescence polarization, 2 h; Potency, µM, for the others: max response, negative = inhibition, most hits filed as inhibitors; 400,000 compounds, 0.93% hits; AID 504847, 2011
Target sequence (P11473 whole entry, looked up): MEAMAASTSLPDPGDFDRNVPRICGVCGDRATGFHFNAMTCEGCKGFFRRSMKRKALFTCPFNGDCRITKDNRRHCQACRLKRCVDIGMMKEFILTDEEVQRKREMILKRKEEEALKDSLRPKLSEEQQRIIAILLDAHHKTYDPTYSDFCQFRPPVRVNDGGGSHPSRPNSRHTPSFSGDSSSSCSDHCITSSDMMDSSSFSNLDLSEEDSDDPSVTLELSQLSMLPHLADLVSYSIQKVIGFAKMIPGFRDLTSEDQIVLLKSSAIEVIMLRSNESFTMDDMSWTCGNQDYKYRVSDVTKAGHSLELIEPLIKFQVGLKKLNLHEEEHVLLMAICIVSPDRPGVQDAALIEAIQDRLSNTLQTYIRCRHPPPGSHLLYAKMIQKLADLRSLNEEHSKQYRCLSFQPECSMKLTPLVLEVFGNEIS
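After 23 nl compound addition and a short centrifugation, plates sat for 2 hours at ambient temperature; polarization of fluorescence then indicated loss of VDR binding to peptide SRC2-3.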
Sfp inh: qHTS Assay for Inhibitors of Bacillus subtilis Sfp phosphopantetheinyl transferase (PPTase). Biochemical Sfp PPTase activity, qHTS. Potency, µM, for the others: largest response in the series, negative = inhibition, usual class: inhibitors. 310,000 compounds, 3.5% hits. AID 1490, 2009;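 further: the enzyme is Sfp with the accession as filed and its product quenches rhodamine fluorescence; 0% = enzyme reaction without inhibitor and -100% = no enzyme wells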
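Fluorescence-quenching assay with 15 nM Sfp, 5 uM rhodamine-CoA and 12.5 uM BHQ-2-labelled ybbR peptide in pH 7.6 Hepes/MgCl2 buffer. Enzyme was pre-incubated with compound for 15 min at room temperature. Rate was taken from the 30-min fluorescence change (525/598 nm).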
Tau ThT inhib: qHTS for Inhibitors of Tau Fibril Formation, Thioflavin T Binding; Microtubule-associated protein tau (Homo sapiens), P10636; recombinant tau K18 P301L (four-repeat tau fragment), heparin-induced fibrillization, ThT fluorescence; Potency, µM (highest dose often 57.4 µM), inactives show at the top dose activity, negative = inhibition, usual class: inhibitors; 270,000 compounds, 2.1% hits; AID 1460, 2008; further: nearly all actives have a fitted effect of over 55% in size
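In this qHTS, human K18 P301L tau is incubated with compound and heparin for 6 hr at 37 C, and Thioflavin T fluorescence then reports fibril load.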
PLK1 PBD block: qHTS for Inhibitors of PLK1-PDB (polo-like kinase 1 - polo-box domain): Primary Screen; Plk1 PBD binding of FITC phosphopeptide, fluorescence polarization; Potency, µM, without a hit: max response, negative = inhibition, usual class: inhibitors; 360,000 compounds, 2.8% hits; AID 720504, 2013; further: series mostly up to about 57 µM; nearly all actives have a fitted effect of over 65% in size
Active calls of the source: *; ? = inconclusive; / = no result given; ! = not active in a repeat; [ ] = dose if it differs, or a comment. The call rests on the fitted dose curve; in most records, active means well fitted curve in the direction sought with a large enough effect; inconclusive means small, poorly fitted or top-dose-only effect, or another doubt; inactive means no such curve, though single readings can be large; an effect the other way counts as inactive or inconclusive. Unless noted, on the % scale 0 is the no-effect control and ±100 the full control effect; potency means the concentration at half of the fitted maximal effect.

SMILES | Tau fibril FP | Tau fluor counter | VDR inh | Sfp inh | Tau ThT inhib | PLK1 PBD block
CCOc1ccc(S(=O)(=O)NCCC(=O)NCCOc2ccccc2OC)cc1 | / | / | 11% | / | / | 3%
Cc1oc(-c2ccc(C(=O)Nc3cccc(C(F)(F)F)c3)cc2)nc1CSc1ccccc1 | 14µM* | ? | 4% | / | 6% | /
COc1ccccc1NC(=O)N(C)C[C@H]1Oc2ncc(C#CCN(C)C)cc2C(=O)N([C@H](C)CO)C[C@H]1C | / | / | / | / | / | -10%
CSc1ccccc1NC(=O)c1ccccc1 | 1% | 7% | 11% | 21% | -1% | -8%
COc1cc2[nH]c(Cl)c([N+](=O)[O-])c2cc1OC | ? | ? | ? | 89µM* | 14µM* | -19%
COc1ccc(OC)c(C2CC(=O)N3CN(c4ccccc4)CSC3=C2C#N)c1 (stereo not drawn) | 16µM* | ? | 20µM* | 4.5µM* | 28µM* | 27µM*
COC(=O)/C=C1\SC(N2CCOCC2)=C(c2ccc(OC)cc2)C1=O | ? | -20% | ? | -86% | 28µM* | 15µM*
COc1cc(O)c(C(CC(=O)N2CCN(c3ccccc3)CC2)c2ccc(N(C)C)cc2)c(OC)c1 (stereo not drawn) | 13% | -18% | -16% | 89µM*! | -6% | -11%
COc1ccc(C(=O)/C=C(\C)Nc2ccc3c(c2)OCO3)cc1 | 6% | ? | 4% | -30% | 13µM* | -10%
Cc1ccc(N2CCN(C(=O)C3CCN(S(=O)(=O)c4ccc5c(c4)oc(=O)n5C)CC3)CC2C)cc1 (stereo not drawn) | 5% | -12% | -5% | / | -7% | /
Cc1cccc(C)c1OCc1nc2c3c(-c4ccccc4)c(-c4ccccc4)oc3ncn2n1 | -3% | -8% | -18% | / | -5% | /
CC(=O)Nc1ccc(N2C(C(C)=O)=NN(c3ccc(Cl)cc3)C2c2sccc2C)cc1 (stereo not drawn) | -15% | 28µM*[quencher] | 15% | 20% | ? | -4%
CCCCc1nn2c(=O)cc(COC(=O)c3ccccc3NC(=O)c3cccs3)nc2s1 | 0% | 5% | 4% | / | 12% | /
COCCn1c(C)cc(C(=O)CSc2nc(C)c(C)c(C)n2)c1C | 0% | -14% | -7% | 40µM* | -17% | ?
Clc1ccccc1Cn1c(/C=C/c2ccco2)nc2ccccc21 | -21% | -7% | ? | 50µM* | ? | -9%
OC[C@H](S)CS | / | / | ? | 2.2µM* | / | /
Cc1cccc(N2C(=O)C(Cl)=C(Nc3c(C)n(C)n(-c4ccccc4)c3=O)C2=O)c1C | ? | -17% | ? | 56µM* | ? | -9%
COc1ccc(OC)c(C2Nc3c(Cl)ccc(C(=O)O)c3C3C=CCC32)c1 (stereo not drawn) | -12% | -7% | 6% | 22µM* | ? | ?
CCOC(=O)CCN1C(=O)[C@H]2[C@H]3[C@H](O)[C@H](O)C/C(=N/OC[C@@H](O)COCc4ccco4)[C@H]3CC[C@@H]2C1=O | 0%[11.6 µM] | 0%[11.6 µM] | / | -4% | 2%[11.5 µM] | /
CCCCN1C(=O)C(CC(=O)NCCCCc2ccccc2)CC(C(=O)N(C)C)=C1C (stereo not drawn) | / | / | / | / | / | -10%
COc1ccc(CCNc2nc(SCc3cccc(F)c3)nc3ccccc23)cc1OC | -5% | -13% | 7% | / | -1% | /
O=C(O)c1ccc(Sc2nnc(-c3cccc(Br)c3)o2)c([N+](=O)[O-])c1 | 4% | -19% | -7% | 0% | ? | -21%
COc1ccc(C2NC(=O)c3n[nH]c(C)c32)c(OC)c1 (stereo not drawn) | -2% | -3% | -10% | 14% | 2% | 7%
CNc1oc(C)nc1S(=O)(=O)c1ccccc1 | ? | -20% | -18% | 32µM* | ? | ?
N#CC(=C(O)CN1CCN(c2ccccc2F)CC1)c1nc(-c2ccccc2)cs1 | / | / | 11% | / | / | -14%
SMILES | Tau fibril FP | Tau fluor counter | VDR inh | Sfp inh | Tau ThT inhib | PLK1 PBD block
COC(=O)C1=C(O)/C(=C\c2ccc(CNS(=O)(=O)c3ccccc3)o2)N=C1C | ? | ? | 2% | 50µM* | 14µM* | -16%
O=[N+]([O-])c1ccc(-c2c[nH]c(=S)[nH]2)cc1 | ? | ? | ? | 3.5µM* | 25µM* | 7.5µM*
CCOc1ccccc1NC(=O)N1c2ccccc2Sc2ccccc21 | -21% | -26% | -7% | / | ? | /
COC(=O)N/N=C/c1cc(N=Nc2ccccc2Cl)ccc1O | -2% | ? | -2% | -13% | 1.6µM* | ?
CCc1cccc(NC(=O)Cn2nc3c4cc(F)ccc4n(Cc4cccc(C)c4)cc-3c2=O)c1 | -11% | -6% | 4% | / | ? | /
O=C(CSCn1nnc2c(=O)[nH]c(Cc3ccc(F)cc3)nc21)Nc1cccc(C(F)(F)F)c1 | -3% | -26% | 6% | / | -2% | /
COc1cc2[nH]c(=O)c(C(=O)NCc3ccc(C)cc3)c(O)c2cc1OC | / | / | / | / | / | -2%
CCCc1cc(-c2[nH]ncc2-c2ccc(C(=O)OCC)o2)c(O)cc1O | ? | 14µM*[quencher] | -4% | 12% | -14% | -1%
Clc1ss/c(=N\c2ccccn2)c1Cl | -15% | -10% | -3% | 35µM* | ? | -28%
COc1ccc2nc(Cl)c(/C=N/Nc3ccccn3)cc2c1 | -3% | -19% | -13% | 16µM* | ? | -3%
Cc1cc(NC(=O)CSCC(=O)OCC(=O)c2cccc(Br)c2)no1 | / | / | 18% | / | / | -23%
COc1ccc(C(=O)N/C(=C\c2cccc3ccccc23)C(=O)N2CCN(C)CC2)cc1OC | -1% | -1% | -2% | -1% | 0% | -10%
S=P(c1ccc(N2CCOCC2)cc1N1CCOCC1)(N1CCOCC1)N1CCOCC1 | -6% | 0% | 79µM* | 35µM* | -2% | 21µM*
Cn1c(SCC(=O)c2ccc(O)c(O)c2)nnc1-c1ccccc1 | / | / | -20% | 79µM* | / | -2%
O=C(CCSCc1cccc(F)c1)NCc1ccc(F)cc1 | / | / | ? | -1% | / | 7.5µM*
COc1ccc(Nc2cc(C(=O)NCc3ccccc3)c3ccccc3n2)c(OC)c1 | ? | 7.9µM*[quencher] | -11% | / | ? | /
CC(C)COc1ccc(C(=O)CCN2CCCCC2)cc1 | 8% | 6% | ? | -22% | ? | 21µM*
